Unmarked numbers belong to inactive results. The rule behind the calls is not given here.
Molecular target: Pantothenate synthetase (Mycobacterium tuberculosis (strain ATCC 25618 / H37Rv)) (UniProt P9WIL5)
Experiment: Coupled enzyme confirmation of inhibitors against recombinant Mtb PanC (AID 375);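 note: 0% = full reaction with vehicle and 100% = no enzyme background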
Conditions: coupled enzyme assay; at 10 µM, hits give high values

Pantothenate synthetase (Mycobacterium tuberculosis (strain ATCC 25618 / H37Rv)), sequence (P9WIL5 whole entry, looked up): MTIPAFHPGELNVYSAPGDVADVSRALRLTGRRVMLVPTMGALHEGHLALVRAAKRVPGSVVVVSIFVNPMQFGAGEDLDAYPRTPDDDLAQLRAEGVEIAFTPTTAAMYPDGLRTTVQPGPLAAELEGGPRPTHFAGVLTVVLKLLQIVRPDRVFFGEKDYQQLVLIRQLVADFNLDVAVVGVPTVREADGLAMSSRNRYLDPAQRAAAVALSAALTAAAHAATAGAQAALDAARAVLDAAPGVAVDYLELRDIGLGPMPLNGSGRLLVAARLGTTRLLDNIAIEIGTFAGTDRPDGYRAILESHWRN

In order of falling inhibition:
1. CCOC(=O)C1=C(C)NC(C)=C(C(=O)OCC)C1C(=O)OC1CCOC1=O (stereo not given)  13%
2. CCOc1cccc(C(=O)Nc2cccc(-c3nc4ncccc4o3)c2C)c1  10%
3. O=C(c1cc(-c2cccc(O)c2)on1)N1CCN(C(c2ccccc2)c2ccccc2)CC1  8%
4. COc1cc(NC(=O)c2ccc(COCC(F)(F)F)o2)cc(OC)c1OC  7%
5. COc1cc(NC(=O)CSCc2cnn(-c3ccccc3)c2-n2cccc2)cc(OC)c1  6%
6. Cc1ccc2[nH]c(=O)c(CN(CCCO)S(=O)(=O)c3c(C)ccc4nsnc34)cc2c1  6%
7. CCOC(=O)Cn1ncc(-c2ccccc2)c1N  6%
8. COc1ccc2cnn(-c3ccccc3)c(=O)c2c1OC  6%
9. Cc1csc(NC(=O)c2sc3nc(-c4cccs4)ccc3c2N)n1  5%
10. CCC1CCCCN1S(=O)(=O)c1ccc(C(=O)Nc2nnc(-c3ccccc3Cl)o2)cc1 (stereo not given)  4%
11. COC(=O)CCCCCc1ccc(C(C)=O)s1  4%
12. CCCn1cnc2c(cnn2-c2ccc(F)cc2)c1=O  4%
13. c1ccc(SCc2nc3ccccc3[nH]2)nc1  4%
14. COC(=O)CC(C(=O)Nc1cc(C(=O)OC)cc(C(=O)OC)c1)N1CCN(C)CC1 (stereo not given)  3%
15. COc1cc(C)c(N)cc1C(C)C  2%
16. CCN1CCN(Cc2nc3c(c(=O)[nH]c(=O)n3C)n2Cc2ccccc2Cl)CC1  2%
17. CCSc1nnc(NC(=O)c2nn(C(C)C)c(=O)c3ccccc23)s1  1%
18. CCn1c(SCC(=O)NCCc2ccc(Cl)cc2)nnc1-c1cccs1  1%
19. Cc1ccc(-c2noc(CCC(=O)NCCc3ccccc3Cl)n2)cc1  1%
20. CCN(CC)CCN1C(=O)Cn2c(C)c(C)c3cccc1c32  1%
21. CCCCOc1ccc(-c2nnc(N)s2)cc1  0%
22. CN(C)CCCOC(=O)CCc1ccccc1  0%
23. CCOC(=O)C1=C(C)OC(N)=C(C#N)C1c1ccoc1 (stereo not given)  0%
24. Nc1nc(N2C(=O)C3CC=CCC3C2=O)nn1-c1ccccc1 (stereo not given)  0%
25. O=C(Cn1cc2c(n1)CCCC2)NCCc1ccccc1  0%
26. CSc1nnc(-c2cnccn2)n1Cc1ccccc1  0%
27. COc1ccc(C2CC(c3ccc(C)cc3)Nc3ncnn32)cc1 (stereo not given)  0%
28. O=C(c1ccc2c(c1)OCO2)N1CCNc2ccccc2C1  0%
29. COc1ccc(OCC(=O)N2CC3(C)CC2CC(C)(C)C3)cc1 (stereo not given)  0%
30. Cc1ccc(C(C(=O)NC2CCCCC2)N(C(=O)c2csnn2)C2CCCC2)o1 (stereo not given)  0%
31. O=C(Nc1cccc(F)c1)C1C2C=CC3(CN(CCCN4CCOCC4)C(=O)C13)O2 (stereo not given)  0%
32. COc1cc2c3c(c1)/C(=C1/SC(NC(C)=O)=NC1=O)C(=O)N3C(C)(C)C=C2C  0%
33. CCn1c(C)nc2cc(C(=O)OC(C(F)(F)C(F)F)C(F)(F)C(F)F)ccc21  0%
34. CCCCN(C)C(=O)CS(=O)(=O)Cc1nc(-c2cccc(OC)c2)oc1C  0%
35. CCC(=O)Nc1ccc2nc(SCC(=O)N3CCCC3)sc2c1  0%
36. COc1cc(C2Oc3cc(C4Oc5cc(O)cc(O)c5C(=O)C4O)ccc3OC2CO)ccc1O (stereo not given)  0%
37. CC1CCc2cc(F)cc3c(O)c(C(=O)Nc4cnccn4)c(=O)n1c23 (stereo not given)  0%
38. c1ccc(C2(Cn3ccc4ccccc43)OCCO2)cc1  0%
39. O=C(Nc1cccc(C(=O)N2CCOCC2)c1)c1cccnc1  0%
40. Cc1ccnc2c(N3C(=O)C4C5C=CC(C5)C4(C)C3=O)cccc12 (stereo not given)  0%

From PubChem BioAssay
